Data on one molecule can be found in PubChem BioAssay AID2514 (National Center for Advancing Translational Sciences (NCATS), 2010).

Results filed as inconclusive are left out. Active and inactive are the calls of the source. Calls come from the whole dose curve; as a rule, active = well fitted activation curve with a large enough effect; inconclusive = small, poorly fitted or top-dose-only effect; inactive = no such curve, though single readings can be large or run the other way.

The nature of this assay: Confirmation Concentration-Response Assay for Enhancers of SMN2 Splice Variant Expression for Probe SAR. Particulars: HEK293 SMN2 exon7 splicing luciferase reporter, luminescence. An excerpt: NIH Chemical Genomics Center [NCGC] NIH Molecular Libraries Probe Production centers Network [MLPCN] MLPCN Grant: R03 MH084179-01 Assay Submitter (PI): Elliot Androphy NCGC Assay Overview: Spinal muscular atrophy (SMA) is caused by insufficient levels of the survival motor neuron protein SMN. The SMN locus on chromosome 5q13 contains two inverted copies of SMN called SMN1 and SMN2 which are 99% identical at the amino acid level. SMN1 is a fully functional protein and SMN2 skips exon 7 90% of the time. Skipping of exon 7 produces non-functional protein product. 10% of the SMN2 protein includes exon 7 and is fully functional. In the SMA disease state, mutations in the SMN1 locus are the cause of the disease state. Because only 10% of SMN2 is of the fully functional form, it is not sufficient to overcome the deficiency produced by the loss of the SMN1 product. A therapy that either increase the amount of SMN2 product made or to increase the inclusion of exon 7 has been proposed for the treatment of SMA. We have designed an assay to identify small molecules that can increase the amount of functional SMN2 product by appending a luciferase reporter gene after the native SMN2 gene, such that inclusion of exon 7 in the expressed product places the luciferase sequence in frame, thus generating functional luciferase enzyme. […]
For orientation: In a reporter assay the amount or activity of a reporter protein is the signal.

For `Brc1ccc(-c2csc(N3CCCCC3)n2)cc1`, the Potency is 13.7 µM (active).
